Data on 40 compounds can be found in PubChem BioAssay.

Unmarked numbers belong to inactive results. No rule for the calls is given here. Where a SMILES comes first, the peptide text is derived from it. The star is where a group is joined. Boc = CC(C)(C)OC(=O)*

Pantothenate synthetase (Mycobacterium tuberculosis (strain ATCC 25618 / H37Rv)), sequence (P9WIL5 whole entry, looked up): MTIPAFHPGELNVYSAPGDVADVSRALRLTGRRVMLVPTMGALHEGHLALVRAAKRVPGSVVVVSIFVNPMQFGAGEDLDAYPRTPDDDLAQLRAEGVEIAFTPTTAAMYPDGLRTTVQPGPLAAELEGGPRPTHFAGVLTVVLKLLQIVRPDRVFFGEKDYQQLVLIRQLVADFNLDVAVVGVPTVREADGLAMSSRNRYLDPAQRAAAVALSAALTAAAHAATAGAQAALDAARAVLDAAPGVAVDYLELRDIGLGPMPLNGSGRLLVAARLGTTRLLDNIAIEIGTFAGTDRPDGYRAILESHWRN

This experiment concerns the target Pantothenate synthetase (Mycobacterium tuberculosis (strain ATCC 25618 / H37Rv)) (UniProt P9WIL5). The experiment is described as follows: Coupled enzyme confirmation of inhibitors against recombinant Mtb PanC (AID 375).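 Also: 0% = full reaction with vehicle and 100% = no enzyme background.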 As to conditions: coupled enzyme assay; at 10 µM, active compounds read high.
Broadly, the inhibition is the change of the read-out against control, counted positive when it falls. As for `Cc1ccc(Nc2nc(N)nc(CN3CCCCCC3)n2)cc1`, the inhibition is 2%.

For the compound `COC(=O)C1=C(C)NC(=O)C1(NC(=O)c1cccnc1)C(F)(F)F` (stereo not given), the inhibition is 0%. In the case of `O=C(c1cc(C2CC2)on1)N1CCN(C(c2ccccc2)c2ccccc2)CC1` it was 0%. The result for `O=C(CSc1n[nH]c(=O)[nH]c1=O)c1ccccc1` reads 0%. The result for `COc1ccc2c(c1OC)C(=O)O[C@@H]2[C@H]1c2c(cc3c(c2OC)OCO3)CCN1C` reads 0%; that for `CCCCC(CC)Cn1c2nc3ccccc3nc2c2c(=N)oc(C)nc21` (stereo not given), 7%; that for `COCCCNC(=O)CCn1c(=O)c2ccccc2n(CC(=O)Nc2ccc(C)cc2C)c1=O`, 0%. On to `COc1ccc(NC(=O)CSc2nc3c(c(=O)n2-c2ccc(F)cc2)SCC3)cc1`, for which the inhibition was 0%. `Cc1nc(SCC(=O)c2c[nH]c3ccccc23)n[nH]1`: the inhibition was 4%. The result for `COCCCNC(=O)CCc1nc2cccnc2n1Cc1ccc(OC)cc1` reads 0%.

As to `C=CCn1c(=O)[nH]c2cc(C(=O)N3CCN(c4cc(C)ccc4C)CC3)ccc2c1=O`, the inhibition is 4%.

As for `CCOC(=O)c1cnn(-c2sc(C(=O)OCC)c(C)c2C(=O)OCC)c1N`, the inhibition is 0%. The result for `CCOC(=O)N1CCC(N2CC34C=CC(O3)C(C(=O)O)C4C2=O)CC1` (stereo not given) reads 0%; that for `CC(C)CC(NC(=O)OC(C)(C)C)C(=O)NC(C(=O)NC(C)C(N)=O)C(C)C` (stereo not drawn) (Boc-Leu-Val-Ala-NH2; configuration not given here), 16%. In the case of `CC(=O)N1CCc2cc(Br)cc(S(=O)(=O)NCCCN3CCCC(C)C3)c21` (stereo not given) it was 2%; in that of `Cc1ccc(C(C)C)c(OCc2nnc(SCC(=O)Nc3ncc(C)s3)n2C)c1`, 2%; in that of `Cc1cccn2c(=O)c3cc(C#N)c(=O)n(CCCN4CCOCC4)c3nc12`, 0%.

Take `O=c1c2ccccc2c(/C=N/n2cnnc2)c(O)n1-c1ccccc1`: the inhibition was 2%. The result for `O=C(O)c1cc(Cl)c(Cl)cc1C(=O)N1CCCC1` reads 1%; that for `CSc1nnc2c3ccccc3n(CCc3ccccc3)c2n1`, 0%.

With `CCS(=O)(=O)N1CCCC(c2nc(-c3cccc(OC)c3)no2)C1` (stereo not given), the inhibition was 0%. In the case of `CCOc1cccc(C(=O)Nc2cccc(-c3nc4ncccc4o3)c2C)c1` it was 10%; in that of `COc1ccccc1C1/C(=C(/O)c2ccccc2)C(=O)C(=O)N1CC(C)C` (stereo not given), 0%. The result for `O=C(CCOc1ccccc1)NCc1ccccc1` reads 0%; that for `Cc1cc(Nc2ccc(N3CCC(C)CC3)cc2)n2ncnc2n1`, 0%. In the case of `COc1ccc(OC)c(NC(=O)CCNS(=O)(=O)c2cccs2)c1` it was 0%; in that of `CN1CCN(C(=O)NC2CCCN2S(=O)(=O)c2ccc(Cl)cc2)CC1` (stereo not given), 0%; in that of `COC(=O)c1cc(OC)c(OC)cc1NC(=O)CCC1CCCC1`, 0%.

As to `COc1cccc(S(=O)(=O)Nc2cccnc2)c1`, the inhibition was 10%. The result for `CC1Cc2nc(SCC(=O)Nc3ccccc3F)n(C)c(=O)c2S1` (stereo not given) reads 7%; that for `CCOc1ccc(C2CC(c3ccccc3C)n3nc(N)nc3N2)cc1` (stereo not given), 0%.

With `COc1ccc(Cl)cc1C(=O)NCCc1ccc(S(=O)(=O)NC(=O)NC2CCCCC2)cc1`, the inhibition is 0%.

For `COc1ccc(C)cc1S(=O)(=O)N(C)CC(=O)Nc1ccc2c(c1)OCO2`, the inhibition is 0%.

`Cc1ccc(CNC(=O)COC(=O)c2c(C)noc2C)cc1`: the inhibition is 0%. In the case of `C=CCn1c(CC#N)nnc1N1CCOCC1` it was 0%; in that of `CCOC(=O)c1sc2ncn(/N=C/N(C)C)c(=O)c2c1C`, 8%; in that of `CN1[C@@H]2CC(OC(=O)[C@H](CO)c3ccccc3)C[C@H]1[C@@H]1O[C@@H]12` (stereo not given in full), 0%. In the case of `CCCCOC(=O)c1[nH]c2c(c1C)C(=O)CC(c1cc(OC)c(OC)c(OC)c1)C2` (stereo not given) it was 10%; in that of `COc1ccc(/C=N/n2cnnc2SCc2ccc(OC)cc2)cc1`, 0%. Take `CCOc1ccc2nc(NC(=O)C3CCCN(S(=O)(=O)c4c(C)noc4C)C3)sc2c1` (stereo not given): the inhibition is 0%.
